From PubChem BioAssay AID720514 (Broad Institute, 2013) come the findings set out here.

Each structure is given as a SMILES string. Among all 2,100 compounds or so, about 300 (14%) were called active. Inconclusive results (about 2%) are left out. Only a sample is shown. Measured potencies and affinities stand elsewhere. Values without a mark were called inactive.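 Rule for the calls: active = every replicate test run called active, with the signal falling and half-maximal concentration within twice the top valid dose; inconclusive = the replicate test runs disagree in their calls; inactive = every test run inactive, including effects in the opposite direction.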

A short description of this test: inhibitors of PGC1a acetylation in cells, dose response, cell-based, cherry-picked samples (AID 720514).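 Note: 0% = neutral control wells and -100% = positive control wells; actives lower the acetylation signal so they count as inhibitors of PGC1a acetylation.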 As to conditions: U2OS PGC1a acetylation, AlphaLISA, overnight; series mostly up to 19.5 µM; activity change, negative = inhibition: at the top concentration.
Take `CC(C)c1ccc(NC(=O)c2ccc3c(c2)CCN3S(C)(=O)=O)cc1`: the “activity change, negative = inhibition” value was 64.3%.
Take `COc1ccc(-c2cnc3c(c2)C(=O)N([C@H](C)CO)C[C@@H](C)[C@H](CN(C)C(=O)C2CCC2)O3)cc1`: the “activity change, negative = inhibition” value was -4.7%.
Next, `COc1ccc(C#Cc2cnc3c(c2)C(=O)N([C@H](C)CO)C[C@H](C)[C@H](CN(C)S(=O)(=O)c2cccc(F)c2)O3)cc1OC`: 41.5%; `COc1ccc(NC(=O)N(C)C[C@H]2OCc3ccccc3-c3c(n(C)c4ccccc34)C(=O)N([C@@H](C)CO)C[C@H]2C)c(OC)c1`: 147% [at 21 µM].
`COc1ccc(C#Cc2cnc3c(c2)C(=O)N([C@H](C)CO)C[C@H](C)[C@H](CN(C)S(=O)(=O)c2cccs2)O3)cc1OC`: the “activity change, negative = inhibition” value is 41.9%.
Consider `O=C(Nc1ccc(-c2noc(-c3cccs3)n2)cc1)c1cccnc1`, for which the “activity change, negative = inhibition” value was 185%.
Next, `CCOC(=S)SCC(=O)Nc1nc(C)c(C)s1`: 226% [at 10 µM]; `CC(=O)n1cc([C@@H]2C=C(C(=O)Nc3ccccc3)O[C@H](OCc3ccc(CO)cc3)C2)c2ccccc21`: 69.2%.
In the case of `Cc1cc(C(=O)NNS(=O)(=O)c2ccccc2C(F)(F)F)nn1C(C)(C)C`, the “activity change, negative = inhibition” value was 455%.
With `C[C@@H]1CN([C@@H](C)CO)C(=O)c2c(c3ccccc3n2C)-c2ccccc2CO[C@@H]1CN(C)C(=O)Nc1ccccc1C(F)(F)F`, the “activity change, negative = inhibition” value was 192% [at 21 µM].
As to `COc1cccc(S(=O)(=O)N(C)C[C@@H]2Oc3cc(C4=CCCC4)ccc3S(=O)(=O)N([C@H](C)CO)C[C@@H]2C)c1`, the “activity change, negative = inhibition” value is 55.1%.
Regarding `O=C(NC(Nc1cc(C(F)(F)F)ccc1Cl)C(=O)c1ccccc1)c1ccccc1` (stereo unspecified), the “activity change, negative = inhibition” value was 45.2%.
Take `CCN(CC)CCNC(=O)c1ccc2c(c1NCCO)C(=O)c1ccccc1C2=O`: the “activity change, negative = inhibition” value was 38.6%.
Regarding `CCCCn1c(CN(Cc2ccccc2)Cc2ccccc2)nc2c1c(=O)n(C)c(=O)n2C`, the “activity change, negative = inhibition” value is 89.1%.
For `CN1Cc2c(N3CCOCC3)nc3sc(C(=O)c4ccc(Br)cc4)c(N)c3c2CC1(C)C`, the “activity change, negative = inhibition” value was 79.9% [at 10 µM].
For `O=C(c1ccccc1)C(O)(Cc1ccccc1)c1ccccc1` (stereo unspecified), the “activity change, negative = inhibition” value was 110%.
Consider `CC1CCN(S(=O)(=O)c2ccc(NC(=O)c3ccccc3F)cc2)CC1`, for which the “activity change, negative = inhibition” value was 40.4%.
With `COc1ccc(S(=O)(=O)N2CCOCC2)cc1NC(=O)CCNC(=O)c1ccc([N+](=O)[O-])cc1`, the “activity change, negative = inhibition” value was 273%.
The result for `CCOC(=O)C1=CC[C@@H](c2ccc(OC)cc2)N(S(=O)(=O)c2ccc(C)cc2)[C@H]1CC` reads 101%.
Next, `CN(C(=O)C1CC1)C1CCS(=O)(=O)C1` (stereo unspecified): 46.2%; `CCOc1ccccc1NC(=O)CSc1cn[nH]n1`: 52.7%.
Turning to `O=S1(=O)CCOC[C@H](CC2CCCCC2)N1Cc1ccc(F)cc1`, the “activity change, negative = inhibition” value is 51.9%.
The result for `COc1ccc([C@H]2/C=C\CN(S(=O)(=O)/C=C/c3ccccc3)[C@@H](C)C(=O)N2Cc2ccc(F)cc2)cc1` reads 129%; that for `Cc1ccc(CN(CC(O)COc2cccc3[nH]cc(C)c23)C(C)(C)C)cc1` (stereo unspecified), 79.6%; that for `C#CCN1[C@H](/C=C/C2CC2)[C@H](Cc2ccccc2)OC(=O)[C@@H]1[C@@H]1N[C@@H](C(=O)OC)C(C)(C)S1`, -3.54%.
`CCCN(CCC)CCNC(=O)c1cc2c(=O)n(CC)c3ccccc3c2s1`: the “activity change, negative = inhibition” value was 37.5%.
In the case of `COc1ccc(S(=O)(=O)N2CCOCC2)cc1NC(=O)CCNC(=O)c1ccc(Cl)cc1`, the “activity change, negative = inhibition” value is 218%.
Next, `C[C@H](CO)N1C[C@H](C)[C@H](CN(C)Cc2ccc(C(=O)O)cc2)Oc2ncc(-c3ccccc3)cc2C1=O`: 50.4%.
The result for `C[C@H]1CN([C@@H](C)CO)C(=O)c2cc(/C=C/c3ccccc3)cnc2O[C@H]1CN(C)C(=O)CN(C)C` reads 48.2%; that for `CC(C)C#Cc1cnc2c(c1)C(=O)N([C@@H](C)CO)C[C@@H](C)[C@@H](CN(C)C(=O)c1ccccn1)O2`, 34.9%; that for `COc1ccc(S(=O)(=O)N(C)C[C@H]2Oc3cc(C4=CCCC4)ccc3S(=O)(=O)N([C@H](C)CO)C[C@@H]2C)cc1`, 13.2%.
Take `Cc1ccccc1-c1ccc2c(c1)O[C@H](CN(C)Cc1ccncc1)[C@@H](C)CN([C@@H](C)CO)S2(=O)=O`: the “activity change, negative = inhibition” value is 60.3%.
As for `C[C@@H]1CN([C@@H](C)CO)C(=O)c2cc(C#CC3CCCC3)cnc2O[C@H]1CN(C)C(=O)Nc1ccccc1`, the “activity change, negative = inhibition” value was 18.7%.
Turning to `COc1ccc(C)cc1NS(=O)(=O)c1ccc(NC(=O)CN(c2cc([N+](=O)[O-])ccc2C)S(C)(=O)=O)cc1`, the “activity change, negative = inhibition” value is 277%.
As for `CCOC(=O)CCc1c(C)c2ccc(O)cc2oc1=O`, the “activity change, negative = inhibition” value is 40.2%.
As for `OCc1ccc2c(c1)c(-c1ccc3c(c1)OCCO3)c(-c1ccccc1)n2-c1ccccc1`, the “activity change, negative = inhibition” value was 227%.
On to `CCCCCOC(=O)Cc1c(O)c2ccccc2n(C)c1=O`, for which the “activity change, negative = inhibition” value was 34.1%.
`CC(OC(=O)C1CCCC1)C(=O)Nc1ccc(C(N)=O)cc1` (stereo unspecified): the “activity change, negative = inhibition” value was 42%.
Regarding `CCCCN(CC)CCCNC(=O)c1cc2c(=O)n(CC)c3ccccc3c2s1`, the “activity change, negative = inhibition” value is 77.5%.
With `C[C@H](CO)N1C[C@H](C)[C@@H](CN(C)Cc2ccc3c(c2)OCO3)Oc2cc(Br)ccc2S1(=O)=O`, the “activity change, negative = inhibition” value was 41%.
Take `C[C@@H]1CN([C@@H](C)CO)C(=O)c2cc(/C=C/c3ccccc3)cnc2O[C@@H]1CN(C)Cc1cccnc1`: the “activity change, negative = inhibition” value is 34% [at 21 µM].
Turning to `CC(C)CC#Cc1ccc2c(c1)O[C@H](CN(C)Cc1ccccc1)[C@H](C)CN([C@@H](C)CO)S2(=O)=O`, the “activity change, negative = inhibition” value is 19.1%.
As for `C[C@@H]1CN([C@@H](C)CO)C(=O)CCCn2nncc2CO[C@H]1CN(C)CC1CCCCC1`, the “activity change, negative = inhibition” value was 29.3%.
Turning to `COc1ccccc1/C=C1\SC(=S)N(CCC(=O)NCCCn2ccnc2)C1=O`, the “activity change, negative = inhibition” value is 55.3% [at 5 µM].
As to `COc1cccc(NC(=O)N(C)C[C@H]2OCc3ccccc3-c3c(n(C)c4ccccc34)C(=O)N([C@@H](C)CO)C[C@@H]2C)c1`, the “activity change, negative = inhibition” value was 40%.
Take `C[C@@H]1CN([C@@H](C)CO)C(=O)c2c(c3ccccc3n2C)-c2ccccc2CO[C@@H]1CN(C)C(=O)c1cc(Cl)cc(Cl)c1`: the “activity change, negative = inhibition” value is 84%.
Regarding `C[C@H](CO)N1C[C@H](C)[C@H](CN(C)Cc2ccc(C(=O)Nc3ccccc3N)cc2)Oc2c(NC(=O)c3ccncc3)cccc2C1=O`, the “activity change, negative = inhibition” value is 66.6% [at 16 µM].
As to `C[C@H]1CN([C@@H](C)CO)S(=O)(=O)c2ccc(C#CCN(C)C)cc2O[C@@H]1CN(C)Cc1ccc2c(c1)OCO2`, the “activity change, negative = inhibition” value was 63.7%.
With `C[C@H](CO)N1C[C@H](C)[C@@H](CN(C)CC2CCCCC2)Oc2c(NC(=O)c3nc4ccccc4s3)cccc2C1=O`, the “activity change, negative = inhibition” value was -3.98%.
Turning to `Nc1c(C(=O)c2ccccc2)sc2nsc(SCCN3CCCC3)c12`, the “activity change, negative = inhibition” value was 56.7%.
As for `COc1ccc(S(=O)(=O)Nc2ccc3c(c2)C(=O)N([C@H](C)CO)C[C@H](C)[C@H](CN(C)S(=O)(=O)c2cn(C)cn2)OCCCC[C@@H](C)O3)cc1`, the “activity change, negative = inhibition” value was 39.9% [at 21 µM].
